Inconclusive results are not listed. Entries that show only a call come without a potency. Activity calls are given as the source filed them. Unless noted, the call rests on the fitted dose curve; in most records, active means well fitted curve in the direction sought with a large enough effect in the repeat runs; inconclusive means weak or mixed curves; inactive means no such curve, though single readings can be large; an effect the other way counts as inactive or inconclusive.
Test system: not listed separately
Assay: qHTS assay to identify small molecule antagonists of the thyroid receptor (TR) signaling pathway - cell viability counter screen (AID 743064); further: nearly all actives have a fitted effect of over 50% in size
Details: GH3.TRE-Luc viability, CellTiter-Fluor, 24 h; series mostly up to 70.3 µM
In short: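 GH3.TRE-Luc rat pituitary cells dosed after 4 hr plating, co-stimulated with T3 at 1 nM final, incubated 23.5 h at 37 C. Viability measured in the same wells by CellTiter-Fluor fluorescence after 30 min further at 37 C.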

SMILES	Potency
COC(=O)c1cccc(Cl)c1	inactive
CCCCCCCCCCCCCCCCCC#N	inactive
CCCCCc1cccc(=O)o1	inactive
Cc1ccc(C(=O)O)cc1[N+](=O)[O-]	inactive
CCC/C=C(\C=O)CC	inactive
CSc1cnccn1	inactive
CC/C(C)=N\O[Si](C)(O/N=C(\C)CC)O/N=C(\C)CC	inactive
CCCSSCCC	inactive
Cc1ncc([N+](=O)[O-])n1CC(C)O (configuration not stated)	inactive
C[C@@H](O)C(=O)O	inactive
COc1ccc2c(c1)c1c3n2CCN(C)C3=NCC1	inactive
O=C[O][Al]([O]C=O)[O]C=O	inactive
C/C(CC(C)C)=N\O	inactive
Cn1nnc2c(C(N)=O)ncn2c1=O	inactive
CC(C)C1OCCN1CCOC(=O)NCCCCCCNC(=O)OCCN1CCOC1C(C)C (configuration not stated)	inactive
CC(C)Cn1cnc2c1c(=O)n(C)c(=O)n2C	inactive
O=C(NCN1CCOCC1)c1cnccn1	inactive

SMILES	Potency
CC1c2ccccc2CN1NC(=O)c1ccc(Cl)c(S(N)(=O)=O)c1 (configuration not stated)	inactive
CCCCOC(=O)[C@H](C)O	inactive
OC1OCCOC1O (configuration not stated)	inactive
CC(C)(C)NC[C@H](O)COc1cccc2c1CCCC2=O	inactive
O=C(O)CCCCCC(=O)O	inactive
C=CCCCCCCCCC(=O)OCCCC	inactive
CCOCCOCC	inactive
OCC1CCC(CO)CC1 (configuration not stated)	inactive
CCCCCCCCCCOC(C)=O	inactive
CC(C)CO	inactive
CC12CCC(C1)C(C)(C)C2O (configuration not stated)	inactive
CC(=O)OC1CCCCC1C(C)(C)C (configuration not stated)	inactive
CC(=O)OCC(=O)Nc1cc(C#N)cc(NC(=O)COC(C)=O)c1Cl	inactive
N#CCC(=O)NN	inactive
O=C1CCCCO1	inactive
CCO	inactive
CC1(C)[C@H]2CC[C@](C)(C2)[C@H]1O	inactive

Test system: not listed separately
Assay: qHTS assay to identify small molecule antagonists of the thyroid receptor (TR) signaling pathway (AID 743065); further: nearly all actives have a fitted effect of over 55% in size
Details: GH3.TRE-Luc, T3-stimulated luciferase inhibition, 23.5 h; series mostly up to 70.3 µM
In short: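 GH3.TRE-Luc rat pituitary cells (two TREs driving luciferase) were dosed with compound, then stimulated with 1 nM T3 (final) for 23.5 h at 37 C. ONE-Glo luminescence was the read-out, with CellTiter-Fluor fluorescence as the cytotoxicity counter-screen.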

SMILES	Potency
COC(=O)c1cccc(Cl)c1	inactive
CCCCCCCCCCCCCCCCCC#N	inactive
CCCCCc1cccc(=O)o1	inactive
Cc1ccc(C(=O)O)cc1[N+](=O)[O-]	inactive
CCC/C=C(\C=O)CC	inactive
CSc1cnccn1	inactive
CC/C(C)=N\O[Si](C)(O/N=C(\C)CC)O/N=C(\C)CC	inactive
CCCSSCCC	inactive
Cc1ncc([N+](=O)[O-])n1CC(C)O (configuration not stated)	inactive
C[C@@H](O)C(=O)O	inactive
COc1ccc2c(c1)c1c3n2CCN(C)C3=NCC1	inactive
O=C[O][Al]([O]C=O)[O]C=O	inactive
C/C(CC(C)C)=N\O	inactive
Cn1nnc2c(C(N)=O)ncn2c1=O	inactive
CC(C)C1OCCN1CCOC(=O)NCCCCCCNC(=O)OCCN1CCOC1C(C)C (configuration not stated)	inactive
CC(C)Cn1cnc2c1c(=O)n(C)c(=O)n2C	inactive
O=C(NCN1CCOCC1)c1cnccn1	inactive

SMILES	Potency
CC1c2ccccc2CN1NC(=O)c1ccc(Cl)c(S(N)(=O)=O)c1 (configuration not stated)	inactive
CCCCOC(=O)[C@H](C)O	inactive
OC1OCCOC1O (configuration not stated)	inactive
CC(C)(C)NC[C@H](O)COc1cccc2c1CCCC2=O	inactive
O=C(O)CCCCCC(=O)O	inactive
C=CCCCCCCCCC(=O)OCCCC	inactive
CCOCCOCC	inactive
OCC1CCC(CO)CC1 (configuration not stated)	inactive
CCCCCCCCCCOC(C)=O	inactive
CC(C)CO	inactive
CC12CCC(C1)C(C)(C)C2O (configuration not stated)	inactive
CC(=O)OC1CCCCC1C(C)(C)C (configuration not stated)	inactive
CC(=O)OCC(=O)Nc1cc(C#N)cc(NC(=O)COC(C)=O)c1Cl	inactive
N#CCC(=O)NN	inactive
O=C1CCCCO1	inactive
CCO	inactive
CC1(C)[C@H]2CC[C@](C)(C2)[C@H]1O	inactive

Test system: thyroid hormone receptor (rat, GH3 cells)
Assay: qHTS assay to identify small molecule agonists of the thyroid receptor (TR) signaling pathway (AID 743066; calls by dose curve)
Details: GH3.TRE-Luc cells, TR agonist luciferase, 24 h; series mostly up to 83.9 µM

SMILES	outcome
COC(=O)c1cccc(Cl)c1	inactive
CCCCCCCCCCCCCCCCCC#N	inactive
CCCCCc1cccc(=O)o1	inactive
Cc1ccc(C(=O)O)cc1[N+](=O)[O-]	inactive
CCC/C=C(\C=O)CC	inactive
CSc1cnccn1	inactive
CC/C(C)=N\O[Si](C)(O/N=C(\C)CC)O/N=C(\C)CC	inactive
CCCSSCCC	inactive
Cc1ncc([N+](=O)[O-])n1CC(C)O (configuration not stated)	inactive
C[C@@H](O)C(=O)O	inactive
COc1ccc2c(c1)c1c3n2CCN(C)C3=NCC1	inactive
O=C[O][Al]([O]C=O)[O]C=O	inactive
C/C(CC(C)C)=N\O	inactive
Cn1nnc2c(C(N)=O)ncn2c1=O	inactive
CC(C)C1OCCN1CCOC(=O)NCCCCCCNC(=O)OCCN1CCOC1C(C)C (configuration not stated)	inactive
CC(C)Cn1cnc2c1c(=O)n(C)c(=O)n2C	inactive
O=C(NCN1CCOCC1)c1cnccn1	inactive

SMILES	outcome
CC1c2ccccc2CN1NC(=O)c1ccc(Cl)c(S(N)(=O)=O)c1 (configuration not stated)	inactive
CCCCOC(=O)[C@H](C)O	inactive
OC1OCCOC1O (configuration not stated)	inactive
CC(C)(C)NC[C@H](O)COc1cccc2c1CCCC2=O	inactive
O=C(O)CCCCCC(=O)O	inactive
C=CCCCCCCCCC(=O)OCCCC	inactive
CCOCCOCC	inactive
OCC1CCC(CO)CC1 (configuration not stated)	inactive
CCCCCCCCCCOC(C)=O	inactive
CC(C)CO	inactive
CC12CCC(C1)C(C)(C)C2O (configuration not stated)	inactive
CC(=O)OC1CCCCC1C(C)(C)C (configuration not stated)	inactive
CC(=O)OCC(=O)Nc1cc(C#N)cc(NC(=O)COC(C)=O)c1Cl	inactive
N#CCC(=O)NN	inactive
O=C1CCCCO1	inactive
CCO	inactive
CC1(C)[C@H]2CC[C@](C)(C2)[C@H]1O	inactive
